From PubChem BioAssay AID1159580 (chemical genetic matrix, 2015)
The campaign covered roughly 5,500 compounds. About 2,000 (36%) were called active. Inconclusive results (about 18%) are left out. Rule as the data show it: active = normalized growth mostly below about 0.91 (no sharp cut-off); inconclusive = no clear call, values can overlap the other calls; inactive = mostly above about 0.92. Some of the results follow.

Assay: chemical genetic growth profiling, strain panel (AID 1159580);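 also: tested at 20 µM; growth read once vehicle control cultures reached saturation at 30 °C; 1 = growth at the plate median or of vehicle wells; lower values mean less growth of the strain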
Conditions: growth OD

Measured: normalized growth

CCCC(=O)O[C@]1(C(=O)CO)CCC2[C@@H]3CCC4=CC(=O)CC[C@]4(C)C3[C@@H](O)C[C@@]21C (stereo not given in full)
inactive: S. cerevisiae deletion strains, locus YJR066W, strain TOR1, hits give low values 0.99 | S. cerevisiae deletion strains, locus YKL009W, strain mrt4, hits give low values 0.958 | S. cerevisiae deletion strains, locus YKL068W, hits give low values 1.02 | S. cerevisiae deletion strains, locus YKL085W, strain MDH1 (second series), hits give low values 1.01 | S. cerevisiae deletion strains, locus YKL085W, strain MDH1, hits give low values 1.01 | S. cerevisiae deletion strains, locus YKL160W, strain elf1, hits give low values 1.01 | S. cerevisiae deletion strains, locus YKL190W, strain CNB1, hits give low values 1 | S. cerevisiae deletion strains, locus YKR001C, strain vps1, hits give low values 0.982 | S. cerevisiae deletion strains, locus YKR026C, strain gcn3, hits give low values 1.01 | S. cerevisiae deletion strains, locus YKR091W, strain srl3, hits give low values 1 | S. cerevisiae deletion strains, locus YLL001W, strain dnm1, hits give low values 1.01 | S. cerevisiae deletion strains, locus YLL026W, hits give low values 1 | S. cerevisiae deletion strains, locus YLL041C, strain sdh2, hits give low values 1 | S. cerevisiae deletion strains, locus YLR027C, strain aat2, hits give low values 1 | S. cerevisiae deletion strains, locus YLR039C, strain RIC1, hits give low values 0.988 | S. cerevisiae deletion strains, locus YLR058C, strain SHM2, hits give low values 1.01 | S. cerevisiae deletion strains, locus YLR102C, strain apc9, hits give low values 0.985 | S. cerevisiae deletion strains, locus YLR113W, strain HOG1, hits give low values 1.07 | S. cerevisiae deletion strains, locus YLR221C, strain rsa3, hits give low values 1.01 | S. cerevisiae deletion strains, locus YLR258W, strain gsy2, hits give low values 1.01 | S. cerevisiae deletion strains, locus YLR262C, strain YPT6 (second series), hits give low values 1.01 | S. cerevisiae deletion strains, locus YLR262C, strain YPT6, hits give low values 1.01 | S. cerevisiae deletion strains, locus YLR268W, strain sec22, hits give low values 0.988 | S. cerevisiae deletion strains, locus YLR320W, strain mms22, hits give low values 1.02 | S. cerevisiae deletion strains, locus YLR330W, strain CHS5, hits give low values 1.01 | S. cerevisiae deletion strains, locus YLR342W, strain FKS1 (second series), hits give low values 0.996 | S. cerevisiae deletion strains, locus YLR342W, strain FKS1, hits give low values 1.02 | S. cerevisiae deletion strains, locus YLR357W, strain rsc2, hits give low values 1 | S. cerevisiae deletion strains, locus YLR370C, strain arc18, hits give low values 1.01 | S. cerevisiae deletion strains, locus YLR371W, strain rom2, hits give low values 0.996 | S. cerevisiae deletion strains, locus YLR384C, strain iki3, hits give low values 1.01 | S. cerevisiae deletion strains, locus YLR418C, strain cdc73, hits give low values 0.934 | S. cerevisiae deletion strains, locus YML016C, strain PPZ1, hits give low values 1.01 | S. cerevisiae deletion strains, locus YML032C, strain rad52, hits give low values 0.948 | S. cerevisiae deletion strains, locus YML120C, strain ndi1, hits give low values 0.992 | S. cerevisiae deletion strains, locus YML124C, strain tub3, hits give low values 0.996 | S. cerevisiae deletion strains, locus YMR058W, strain fet3, hits give low values 1.01 | S. cerevisiae deletion strains, locus YMR078C, strain ctf18, hits give low values 0.984 | S. cerevisiae deletion strains, locus YMR125W, strain sto1, hits give low values 1.02 | S. cerevisiae deletion strains, locus YMR129W, hits give low values 1.01 | S. cerevisiae deletion strains, locus YMR205C, strain PFK2, hits give low values 1.02 | S. cerevisiae deletion strains, locus YMR223W, strain ubp8, hits give low values 0.951 | S. cerevisiae deletion strains, locus YMR231W, strain pep5, hits give low values 1.01 | S. cerevisiae deletion strains, locus YMR263W, strain SAP30, hits give low values 1.01 | S. cerevisiae deletion strains, locus YMR307W, strain GAS1, hits give low values 0.999 | S. cerevisiae deletion strains, locus YNL067W, strain RPL9B, hits give low values 1.01 | S. cerevisiae deletion strains, locus YNL071W, strain lat1, hits give low values 1 | S. cerevisiae deletion strains, locus YNL128W, strain TEP1, hits give low values 0.994 | S. cerevisiae deletion strains, locus YNL153C, strain GIM3, hits give low values 1.02 | S. cerevisiae deletion strains, locus YNL183C, strain NPR1, hits give low values 0.995 | S. cerevisiae deletion strains, locus YNL209W, strain ssb2, hits give low values 1 | S. cerevisiae deletion strains, locus YNL233W, strain BNI4, hits give low values 1.02 | S. cerevisiae deletion strains, locus YNL248C, strain rpa49, hits give low values 1.02 | S. cerevisiae deletion strains, locus YNL250W, strain rad50, hits give low values 0.983 | S. cerevisiae deletion strains, locus YNL271C, strain bni1, hits give low values 0.992 | S. cerevisiae deletion strains, locus YNL298W, strain CLA4, hits give low values 0.972 | S. cerevisiae deletion strains, locus YNL307C, strain MCK1, hits give low values 0.982 | S. cerevisiae deletion strains, locus YNL322C, strain KRE1 (second series), hits give low values 1.01 | S. cerevisiae deletion strains, locus YNR049C, strain mso1, hits give low values 1.01 | S. cerevisiae deletion strains, locus YNR052C, strain pop2, hits give low values 0.975 | S. cerevisiae deletion strains, locus YOL006C, strain TOP1, hits give low values 1.06 | S. cerevisiae deletion strains, locus YOL012C, strain htz1 1.05 | S. cerevisiae deletion strains, locus YOL147C, strain pex11, hits give low values 0.982 | S. cerevisiae deletion strains, locus YOR001W, strain rrp6, hits give low values 1.02 | S. cerevisiae deletion strains, locus YOR061W, strain CKA2, hits give low values 1.01 | S. cerevisiae deletion strains, locus YOR069W, strain VPS5, hits give low values 1 | S. cerevisiae deletion strains, locus YOR070C, strain gyp1, hits give low values 1 | S. cerevisiae deletion strains, locus YOR080W, strain dia2, hits give low values 0.997 | S. cerevisiae deletion strains, locus YOR083W, strain WHI5, hits give low values 1 | S. cerevisiae deletion strains, locus YOR106W, strain vam3, hits give low values 1 | S. cerevisiae deletion strains, locus YOR136W, strain idh2, hits give low values 0.983 | S. cerevisiae deletion strains, locus YOR144C, strain elg1, hits give low values 0.977 | S. cerevisiae deletion strains, locus YOR184W, strain ser1, hits give low values 0.963 | S. cerevisiae deletion strains, locus YOR231W, strain MKK1, hits give low values 1.09 | S. cerevisiae deletion strains, locus YOR265W, strain rbl2, hits give low values 1 | S. cerevisiae deletion strains, locus YOR270C, strain vph1, hits give low values 1.01 | S. cerevisiae deletion strains, locus YOR290C, strain snf2, hits give low values 1 | S. cerevisiae deletion strains, locus YOR316C, strain cot1, hits give low values 0.994 | S. cerevisiae deletion strains, locus YPL051W, strain arl3, hits give low values 1 | S. cerevisiae deletion strains, locus YPL055C, strain LGE1, hits give low values 1.04 | S. cerevisiae deletion strains, locus YPL078C, strain atp4, hits give low values 1.01 | S. cerevisiae deletion strains, locus YPL106C, strain sse1, hits give low values 1.02 | S. cerevisiae deletion strains, locus YPL240C, strain hsp82, hits give low values 1 | S. cerevisiae deletion strains, locus YPL256C, strain CLN2, hits give low values 1.05 | S. cerevisiae deletion strains, locus YPR119W, strain clb2, hits give low values 0.993 | S. cerevisiae deletion strains, locus YPR141C, strain kar3, hits give low values 1.01 | S. cerevisiae deletion strains, locus YPR163C, strain tif3, hits give low values 1.01 | S. cerevisiae deletion strains, locus YPR167C, strain met16, hits give low values 0.99 | S. cerevisiae deletion strains, strain wtn01, hits give low values 0.961 | S. cerevisiae strains, strain wild type, hits give low values 1.01
